Bioassay records deposited in PubChem BioAssay by several laboratories.
GDH-TPI counter-1: GDH-TPI coupling enzyme inhibitors, primary screen, artefact control for M. tuberculosis FBA inhibitor project, biochemical, absorbance, full deck. GDH-TPI coupled enzyme counterscreen, NADH absorbance. inhibition, % at 4.8 µM. 360,000 tested, 1.2% active. AID 588335, 2011; in the data active means inhibition above about 30%;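 further: 0% = DMSO wells and 100% = wells lacking the enzyme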
CCHF vOTU inh: CCHFV vOTU protease inhibitors, primary screen, biochemical, Pep-AMC substrate, fluorescence. Crimean-Congo hemorrhagic fever virus L polyprotein viral ovarian tumor (vOTU) protease …. inhibition, % at 11.5 µM. 370,000 tested, 0.55% active; in the data active means inhibition above about 30%; further: 0% = vehicle wells with enzyme and 100% = no enzyme wells
RecA splice inh: Mtb RecA intein splicing inhibitors, primary screen, biochemical, fluorescence, HTS; Protein RecA (Mycobacterium tuberculosis (strain ATCC 25618 / H37Rv)), P9WHJ3; cell-free RecA intein splicing; inhibition, % (test concentration not listed); 290,000 tested, 0.75% active; in the data active means inhibition above about 30%;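 further: 0% = vehicle wells and 100% = reference inhibitor control wells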
FBA Mtb inh: Mtb FBA enzyme inhibitors, primary screen, biochemical, fluorescence, strain H37Rv. Fructose-bisphosphate aldolase (Mycobacterium tuberculosis (strain ATCC 25618 / H37Rv)), …. purified M. tuberculosis FBA, fluorescence read-out. inhibition, % at 1 µM. 360,000 tested, 2.3% active. AID 588726, 2011;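 further: 0% = vehicle and 100% = reference inhibitor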
Target sequence (P9WQA3 whole entry, looked up): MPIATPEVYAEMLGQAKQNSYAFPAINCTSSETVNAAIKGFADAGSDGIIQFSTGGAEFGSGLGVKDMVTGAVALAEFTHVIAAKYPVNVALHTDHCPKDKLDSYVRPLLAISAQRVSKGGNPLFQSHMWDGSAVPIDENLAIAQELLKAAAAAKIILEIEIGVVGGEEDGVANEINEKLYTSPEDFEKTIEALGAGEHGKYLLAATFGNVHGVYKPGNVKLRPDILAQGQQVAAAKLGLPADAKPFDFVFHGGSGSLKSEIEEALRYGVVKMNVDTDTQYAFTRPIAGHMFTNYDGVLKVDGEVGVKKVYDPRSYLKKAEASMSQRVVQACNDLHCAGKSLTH
Mtb bLac sens: beta-lactam sensitization of Mtb H37Rv, H37Rv; 330,000 tested, 0.27% active; inhibition, % at 25 µM; M. tuberculosis H37Rv growth with meropenem, percent inhibition; call rule not given here;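 further: growth measured after seven days incubation then overnight dye step; 0% = bacteria only wells and 100% = bacteria with antibiotic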
Mtb FBA inh conf: M. tuberculosis aldolase blockers, biochemical, fluorescence, strain H37Rv, confirmation. AID 651616, 2012. 5,600 tested, 78% active. shares compounds with FBA Mtb inh. inhibition, % at 1 µM. purified M. tuberculosis FBA, fluorescence read-out;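 further: 0% = vehicle wells and 100% = reference inhibitor wells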
GDH-TPI counter-2: GDH-TPI coupling enzyme inhibitors, artefact control for M. tuberculosis FBA inhibitor project, biochemical, fluorescence, high throughput; GDH-TPI coupled enzyme counterscreen; shares compounds with FBA Mtb inh; inhibition, % at 1 µM; 5,600 tested, 81% active; AID 652141, 2013; in the data active means inhibition above about 10%
The depositor's hits bear a star; i = inactive; · = not tested or not shown; + = active, no number. Compounds with a hit are over-represented: about 4.2% of the library has one in this group of screens. Unless noted, no stated cut-off is given here; in the data, active means inhibition above about 27%; inactive means the rest.

SMILES	GDH-TPI counter-1	CCHF vOTU inh	RecA splice inh	FBA Mtb inh	Mtb bLac sens	Mtb FBA inh conf	GDH-TPI counter-2
CCOC(=O)c1[nH]c2ccc(OC)cc2c1C(SCC(=O)O)c1ccc(C(F)(F)F)cc1 (stereo not given)	-1	-1	9	55*	-8	132*	85*
CCCS(=O)(=O)NCCc1csc(-c2ccc(OC)c(OC)c2)n1	5	-14	1	35*	-10	92*	78*
CC(=O)c1c(C)[nH]c(C(=O)OCC(=O)c2ccc(Br)cc2)c1C	9	24	·	3	·	·	·
FC(F)(F)c1cc(-c2ccco2)nc2ncnn12	17	-46	0	27*	0	75*	57*
CCN(CC)CCNC(=O)CCc1c(C)nc2c(c(C)nn2-c2ccc(C)cc2)c1C	11	-26	-1	41*	0	8	-3
CC(=O)O[C@@H]1CCC[C@@]2(C(=O)N(Cc3ccccc3)c3ccc(-c4c(C)noc4C)cc32)[C@H]1NC(=O)CCc1ccccc1	·	13	·	·	·	·	·
CNC(=O)C1Cc2c(-c3ccc4c(c3)OCO4)ccnc2O1 (stereo not given)	6	-6	·	60*	·	97*	77*
Cc1ccccc1Cn1cc(COC(=O)N2CCOCC2)nn1	·	1	·	·	·	·	·
COc1ccc(N2CC(NS(=O)(=O)c3cccnc3)CC2=O)cc1OC (stereo not given)	1	5	-2	30*	-2	106*	77*
COc1cc2nc(N3CCNCC3)nc(N)c2cc1OC	4	-56	-4	56*	-13	8	-3
CCCc1cc(-n2cnc3ccccc32)n2c(nc3ccccc32)c1C#N	10	-3	-25	5	9	·	·
COc1ccc(OC)c(C(C)NC=O)c1 (stereo not given)	-7	11	-1	-4	1	·	·
S=C(Nc1ccc(Br)cc1)OC1CCC12CCC(c1ccccc1)CC2 (stereo not given)	·	12	·	·	·	·	·
NS(=O)(=O)c1ccc(NC(=O)Nc2ccccc2)cc1	-8	-6	·	-2	·	·	·
CCC(=O)Nc1nnc(/C=C/c2ccccc2)s1	31*	-8	-1	33*	4	124*	103*
CCCCc1c(C)c(C#N)c2[nH]c3ccccc3n2c1=O	10	-12	-1	77*	99	-4	-5
COc1ccc(OCCSCc2nnc(NC(=O)Nc3ccc(Cl)cc3)s2)cc1	-1	8	2	29*	2	10	-5
CC1(c2cc([N+](=O)[O-])cc([N+](=O)[O-])c2)CC(C)(C)N(C(=O)c2ccccc2)c2ccccc21 (stereo not given)	-3	-1	·	0	78	·	·
CCS(=O)(=O)Nc1ccc2c(c1)C(=O)N(C)[C@@H]1CC[C@H](CC(=O)N3CCCCC3)O[C@H]1CO2	·	6	·	·	·	·	·
COc1ccc2[nH]c(C(=O)NCCc3ccccc3)cc2c1	-3	-19	4	48*	1	5	-4
CN(CCO)c1ccc2c(c1)Oc1ccccc1CN(Cc1cn(Cc3ccc(C(F)(F)F)cc3)nn1)S2(=O)=O	·	1	·	·	·	·	·
C=C(C)[C@@H]1CC2=C(OC)C(CC=C(C)C)(CC=C(C)C)C(=O)C(C(=O)c3ccccc3)=C2O1	·	8	·	·	·	·	·
O=c1cc(-c2ccncc2)oc2ccccc12	9	2	3	-3	-2	·	·
COCCCN1C(=O)[C@H](CC(=O)N2CCN(C(=O)c3ccco3)CC2)[C@]2(C(=O)OC)CCCCC=C12	·	12	·	·	·	·	·
CN1C(=O)c2ccccc2N(C)C1c1ccc(F)cc1 (stereo not given)	1	-121	-20	54*	2	40*	35*
CC(C)OC(=O)c1cc2ccccc2[nH]1	-15	-5	-1	4	-1	·	·
CCOC(=O)C1=C(C)NC(C)=C(C(=O)OCC)C1c1cn(-c2ccccc2)nc1-c1ccco1	4	4	-2	61*	0	3	-6
